12 compounds from PubChem BioAssay (EPA / NIEHS) can be followed below.

Where “and” joins values, the source holds several entries; their conditions need not be identical. Identical values can stand only once. Calls of active or inactive are those of the source. Rule for the calls: active = hit-call score of the fitted dose curve at least 0.9, where 1 is the maximum; inactive = score below 0.9.

For the experiment, the system named is TTR (gene 7276). In words: CCTE_GLTED_hTTR_0.125uM: CCTE's human Transthyretin (hTTR) Inhibition Assay, with 0.125uM TTR, Great Lakes Toxicology and Ecology Division (GLTED) Lab (AID 2284431). The method, then: CCTE_GLTED_hTTR is a cell-free, single-readout assay designed to test the chemicals' ability to displace T4 from the human transthyretin (TTR) protein. TTR (at 0.125uM or 0.5uM) is incubated in presence of test chemical for 2 hours during which disrupting chemicals displace ANSA from the TTR protein. Results read fluorescence at 380 excitation and 475 emission.CCTE_GLTED_hTTR_0.125uM is the assay component measured from the CCTE_GLTED_hTTR assay. It is designed to make measurements of fluorescent polarization, using a form of binding reporter, as detected with Fluorescence signals by Fluorescence technology.Data from the assay component CCTE_GLTED_hTTR_0.125uM was analyzed at the assay endpoint CCTE_GLTED_hTTR_0.125uM in the positive analysis fitting direction relative to DMSO as the negative control and baseline of activity. Using a type of binding reporter, loss-of-signal activity can be used to understand a chemical's ability to displace T4 from transthyretin. To generalize the intended target to other relatable targets, this assay endpoint is annotated to the 'transporter' intended target family, where the subfamily is 'hormone carrier protein'.
Human transthyretin (TTR) assay, developed at Great Lakes Toxicology and Ecology Division (GLTED) within the EPA's Center for Computational Toxicology and Exposure (CCTE), is designed to test the chemicals' ability to displace T4 from the TTR protein. TTR (0.125uM) is incubated in presence of test chemical for 2 hours during which disrupting chemicals displace ANSA from the TTR protein. Results read fluorescence at 380 excitation and 475 emission.
With `CCC(C)N(C)C(=O)c1cc2ccccc2c(-c2ccccc2Cl)n1` (configuration not stated), the half-maximal activity concentration (AC50) was 27.1 µM (active). To `O=C(O)c1[nH]n(-c2ccc(S(=O)(=O)O)cc2)c(=O)c1N=Nc1ccc(S(=O)(=O)O)cc1` belongs 17.8 µM (active); to `CCCCCCCCCCCCCCOS(=O)(=O)O`, 1.9 µM (active); to `CCCCc1nc2cccnc2n1Cc1ccc(-c2ccccc2-c2nnn[nH]2)cc1`, 7.22 µM (active). On to `O=C1OC(c2ccc(O)cc2)(c2ccc(O)cc2)c2ccccc21`, for which the half-maximal activity concentration (AC50) was 0.056 µM (active). Then `Cc1cc(Cc2ccc(N)c(C)c2)ccc1N`, with 9.71 µM (active); and `O=Cc1ccccc1C=O`, with 0.121 µM (active). Regarding `CC(=O)CC(c1ccccc1)c1c(O)c2ccccc2oc1=O` (configuration not stated), the AC50 was 7.34 µM (active) and 4.39 µM (active).

On to `Cc1c(C)c2c(c(C)c1O)CCC(C)(COc1ccc(CC3SC(=O)NC3=O)cc1)O2` (configuration not stated), for which the AC50 is 2.31 µM (active). `O=C1c2c(O)cccc2Cc2cccc(O)c21`: the half-maximal activity concentration (AC50) was 22 µM (active).

As to `S=c1[nH]c2ccccc2s1`, the concentration at half-maximal activity (AC50) is 4.06 µM (active). To `O=C(NS(=O)(=O)/C=C/c1cccs1)c1ccc(F)cc1Br` belongs 7.75 µM (active).
